The source of these data is ChEMBL document CHEMBL5724796, “Tm Shift (DSF) assay results for EUbOPEN Chemogenomics Library” (2024).

By ΔTm is commonly meant the change in melting temperature against a reference sample.

Settings in all cases: Compound concentration 20.0 uM
For assay [1], the target named is Tyrosine-protein kinase ABL1 (Homo sapiens) (UniProt P00519).
Assay [2] addresses Bromodomain-containing protein 4 (Homo sapiens) (UniProt O60885).
Assay [3] concerns the target Cyclin-dependent kinase 2 (Homo sapiens) (UniProt P24941).
Assay [4] addresses Casein kinase I isoform delta (Homo sapiens) (UniProt P48730).
The target in assay [5] is Glycogen synthase kinase-3 beta (Homo sapiens) (UniProt P49841).
The target of assay [6] is Mitogen-activated protein kinase 1 (Homo sapiens) (UniProt P28482).
Assay [7] addresses T1, Aurora kinase A (Homo sapiens) (UniProt O14965).
T1 sequence (whole entry): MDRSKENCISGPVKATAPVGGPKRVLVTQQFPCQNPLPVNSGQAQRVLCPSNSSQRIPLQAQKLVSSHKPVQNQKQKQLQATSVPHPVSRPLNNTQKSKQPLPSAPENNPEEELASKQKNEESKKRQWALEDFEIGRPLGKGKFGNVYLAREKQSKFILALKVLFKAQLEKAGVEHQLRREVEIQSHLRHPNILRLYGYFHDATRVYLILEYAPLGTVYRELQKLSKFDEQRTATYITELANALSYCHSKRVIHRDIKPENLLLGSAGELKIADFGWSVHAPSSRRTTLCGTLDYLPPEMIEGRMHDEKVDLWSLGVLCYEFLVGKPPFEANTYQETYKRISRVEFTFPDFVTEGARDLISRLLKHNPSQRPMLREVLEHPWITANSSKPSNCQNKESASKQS

Assay [8] deals with T2, Transcription intermediary factor 1-alpha (Homo sapiens) (UniProt O15164).
T2 sequence (whole entry): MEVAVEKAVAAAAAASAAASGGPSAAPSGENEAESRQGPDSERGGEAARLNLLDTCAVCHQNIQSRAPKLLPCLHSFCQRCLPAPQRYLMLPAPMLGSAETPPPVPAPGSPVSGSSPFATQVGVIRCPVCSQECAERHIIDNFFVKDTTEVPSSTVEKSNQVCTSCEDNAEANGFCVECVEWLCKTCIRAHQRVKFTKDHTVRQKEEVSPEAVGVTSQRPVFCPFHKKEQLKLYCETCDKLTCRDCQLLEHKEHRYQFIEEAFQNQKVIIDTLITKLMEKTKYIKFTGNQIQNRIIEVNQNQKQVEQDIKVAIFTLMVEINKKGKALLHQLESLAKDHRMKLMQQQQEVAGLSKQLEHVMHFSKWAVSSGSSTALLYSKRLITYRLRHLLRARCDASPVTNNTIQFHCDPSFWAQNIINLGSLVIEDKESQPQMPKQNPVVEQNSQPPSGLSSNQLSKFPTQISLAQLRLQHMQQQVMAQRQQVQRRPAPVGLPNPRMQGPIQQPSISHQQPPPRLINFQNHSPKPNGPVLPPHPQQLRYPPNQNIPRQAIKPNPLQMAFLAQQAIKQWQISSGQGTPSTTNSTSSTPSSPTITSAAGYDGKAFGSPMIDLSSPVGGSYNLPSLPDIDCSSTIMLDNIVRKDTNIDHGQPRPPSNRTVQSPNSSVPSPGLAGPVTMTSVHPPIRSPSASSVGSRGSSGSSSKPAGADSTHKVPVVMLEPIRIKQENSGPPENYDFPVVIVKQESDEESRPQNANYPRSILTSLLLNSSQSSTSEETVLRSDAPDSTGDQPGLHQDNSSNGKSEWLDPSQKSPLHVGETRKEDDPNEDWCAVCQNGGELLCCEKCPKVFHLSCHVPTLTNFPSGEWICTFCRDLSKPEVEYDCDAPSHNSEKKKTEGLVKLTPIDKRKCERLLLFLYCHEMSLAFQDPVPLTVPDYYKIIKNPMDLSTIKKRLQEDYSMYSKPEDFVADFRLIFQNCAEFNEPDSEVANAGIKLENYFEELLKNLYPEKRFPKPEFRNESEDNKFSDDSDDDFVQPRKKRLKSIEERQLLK

Non-standard residues stand in square brackets, D forms with d. Residues, ends and D or L forms follow the SMILES beside them. Nle = CCCC[C@H](N)C(=O)O

Chain of Casein kinase I isoform delta (Homo sapiens) (P48730 whole entry, looked up, canonical isoform): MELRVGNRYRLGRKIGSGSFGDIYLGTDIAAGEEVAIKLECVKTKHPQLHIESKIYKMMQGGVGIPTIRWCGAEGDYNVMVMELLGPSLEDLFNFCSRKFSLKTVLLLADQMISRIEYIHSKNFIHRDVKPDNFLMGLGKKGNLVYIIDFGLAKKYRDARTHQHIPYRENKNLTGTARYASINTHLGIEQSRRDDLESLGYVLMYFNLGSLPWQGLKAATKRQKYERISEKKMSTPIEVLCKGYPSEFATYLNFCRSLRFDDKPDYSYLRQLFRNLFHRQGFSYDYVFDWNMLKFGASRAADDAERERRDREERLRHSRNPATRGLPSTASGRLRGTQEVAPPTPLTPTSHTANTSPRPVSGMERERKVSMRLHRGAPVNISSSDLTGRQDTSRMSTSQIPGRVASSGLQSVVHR
Chain of Glycogen synthase kinase-3 beta (Homo sapiens) (P49841 whole entry, looked up): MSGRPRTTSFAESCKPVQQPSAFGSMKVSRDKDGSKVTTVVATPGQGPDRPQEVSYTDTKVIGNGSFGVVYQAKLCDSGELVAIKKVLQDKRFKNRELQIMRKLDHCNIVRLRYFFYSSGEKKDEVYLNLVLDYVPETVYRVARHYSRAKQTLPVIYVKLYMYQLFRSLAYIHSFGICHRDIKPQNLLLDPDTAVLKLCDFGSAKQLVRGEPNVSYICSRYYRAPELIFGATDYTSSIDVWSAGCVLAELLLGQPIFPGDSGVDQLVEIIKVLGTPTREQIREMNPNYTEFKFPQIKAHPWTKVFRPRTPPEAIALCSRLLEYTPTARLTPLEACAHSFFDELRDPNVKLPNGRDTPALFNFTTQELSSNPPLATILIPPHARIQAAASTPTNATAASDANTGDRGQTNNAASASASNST
Chain of Mitogen-activated protein kinase 1 (Homo sapiens) (P28482 whole entry): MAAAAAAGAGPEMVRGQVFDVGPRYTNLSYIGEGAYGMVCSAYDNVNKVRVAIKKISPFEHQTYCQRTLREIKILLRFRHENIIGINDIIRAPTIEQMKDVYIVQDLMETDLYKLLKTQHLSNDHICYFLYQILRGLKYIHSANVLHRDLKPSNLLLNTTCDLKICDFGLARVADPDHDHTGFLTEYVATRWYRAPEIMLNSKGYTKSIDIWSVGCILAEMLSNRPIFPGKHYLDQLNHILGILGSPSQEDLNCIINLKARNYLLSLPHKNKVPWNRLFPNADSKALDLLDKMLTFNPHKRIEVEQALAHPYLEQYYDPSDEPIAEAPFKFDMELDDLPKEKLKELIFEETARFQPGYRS
Chain of Tyrosine-protein kinase ABL1 (Homo sapiens) (P00519 whole entry): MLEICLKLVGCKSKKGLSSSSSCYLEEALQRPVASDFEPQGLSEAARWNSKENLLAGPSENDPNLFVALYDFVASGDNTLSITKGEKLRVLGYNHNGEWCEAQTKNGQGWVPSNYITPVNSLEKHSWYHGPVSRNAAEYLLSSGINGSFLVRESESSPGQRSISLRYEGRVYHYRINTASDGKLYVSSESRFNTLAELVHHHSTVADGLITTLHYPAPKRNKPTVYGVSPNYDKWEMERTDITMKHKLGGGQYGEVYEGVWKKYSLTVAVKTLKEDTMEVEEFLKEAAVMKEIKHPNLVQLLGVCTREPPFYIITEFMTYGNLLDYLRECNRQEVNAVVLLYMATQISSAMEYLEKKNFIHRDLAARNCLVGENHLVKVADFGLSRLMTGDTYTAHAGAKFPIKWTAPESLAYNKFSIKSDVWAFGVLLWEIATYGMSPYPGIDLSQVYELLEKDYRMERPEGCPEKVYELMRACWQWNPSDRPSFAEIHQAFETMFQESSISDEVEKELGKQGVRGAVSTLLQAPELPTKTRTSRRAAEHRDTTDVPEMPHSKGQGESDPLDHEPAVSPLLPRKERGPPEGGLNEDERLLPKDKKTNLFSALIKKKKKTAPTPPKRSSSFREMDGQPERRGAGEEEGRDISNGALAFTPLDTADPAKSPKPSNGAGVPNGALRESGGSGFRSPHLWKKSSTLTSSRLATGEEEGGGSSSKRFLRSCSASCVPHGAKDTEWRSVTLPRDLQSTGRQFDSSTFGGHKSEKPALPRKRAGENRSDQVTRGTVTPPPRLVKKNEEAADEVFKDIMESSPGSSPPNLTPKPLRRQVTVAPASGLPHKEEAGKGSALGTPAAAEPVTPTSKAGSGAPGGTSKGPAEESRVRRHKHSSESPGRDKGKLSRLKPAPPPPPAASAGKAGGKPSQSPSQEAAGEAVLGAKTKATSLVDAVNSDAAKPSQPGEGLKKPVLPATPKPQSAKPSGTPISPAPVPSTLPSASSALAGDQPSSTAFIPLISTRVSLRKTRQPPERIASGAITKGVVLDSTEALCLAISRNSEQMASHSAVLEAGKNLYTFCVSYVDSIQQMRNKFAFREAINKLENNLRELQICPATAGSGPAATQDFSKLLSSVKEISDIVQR

`COc1ccc(C(=O)N[C@H](C(=O)N2CCC[C@H]2C(=O)N[C@H](C(=O)C(F)(F)F)C(C)C)C(C)C)cc1`: the ΔTm in assay [1] is 0.01 °C; in assay [2], 0.28 °C; in assay [3], 0.69 °C; in assay [4], -0.09 °C; in assay [5] it was -0.75 °C; in assay [6], 0.2 °C. Moreover, the results for the ΔTm in assay [7] and in assay [8] were -1.47 °C and 1.59 °C, respectively.
In the case of `CCOc1ccc(S(=O)(=O)Nc2ccc(Cl)cc2C#Cc2cnc(C(=O)O)cc2OC)c2ncccc12`, the ΔTm in assay [1] is 0.04 °C; in assay [2] it was -2.23 °C; in assay [3], -0.26 °C; in assay [4], -7.02 °C; in assay [5], -2.42 °C; in assay [6] it was -0.03 °C. The ΔTm in assay [7] is -2.9 °C; in assay [8], 0.7 °C.
In the case of `COc1ncc(C)cc1CC[C@@](O)(CC(=O)O)C(=O)O`, the ΔTm in assay [1] is 0.5 °C; in assay [2], -1.94 °C; in assay [3] it was 0.22 °C; in assay [4], -0.36 °C; in assay [5] it was 0.4 °C; in assay [6], 0.35 °C. Further, the shift in melting temperature (ΔTm) in assay [7] was -1.39 °C; in assay [8], -0.23 °C.
`CCC(NC(=O)C(CC(C)C)NC(=O)OCc1ccccc1)C(=O)C(=O)NCCCN1CCOCC1` (stereo unspecified): the ΔTm in assay [1] was 0.13 °C; in assay [2] it was -2.44 °C; in assay [3] it was -0.24 °C; in assay [4], 0.08 °C; in assay [5] it was -1.31 °C; in assay [6], -0.33 °C. In addition, the values for the ΔTm in assay [7] and in assay [8] were -0.93 °C and -1.35 °C, respectively.
Take `COc1cc2c(NCC3CCN(C)CC3)cc(-c3ccc(C)o3)nc2cc1OCCCN1CCCC1`: the ΔTm in assay [1] was -0.17 °C; in assay [2], -1.85 °C; in assay [3], 0.22 °C; in assay [4] it was 0.3 °C; in assay [5], -1.71 °C; in assay [6], 0.07 °C. The values for the shift in melting temperature (ΔTm) in assay [7] and in assay [8] were 0.46 °C and -1.43 °C, respectively.
On to `O=C(NCCCCCCCCNC(=O)C(Cl)Cl)C(Cl)Cl`, for which the ΔTm in assay [1] was 0.05 °C; in assay [2] it was -2.38 °C; in assay [3], -0.1 °C; in assay [4], -0.18 °C; in assay [5] it was -1.79 °C; in assay [6] it was -0.02 °C. The ΔTm is -1.73 °C in assay [7] and 1.02 °C in assay [8].
Consider `CCCSc1nc2c(c(=O)n1-c1ccccc1)SCC2`, for which the ΔTm in assay [1] was -0.05 °C; in assay [2], 1.58 °C; in assay [3] it was -0.05 °C; in assay [4], -0.11 °C; in assay [5] it was -0.82 °C; in assay [6] it was 1.06 °C. The ΔTm was 0.01 °C in assay [7] and 0.72 °C in assay [8].
As to `COc1cc2c(NC3CCN(C)CC3)nc(N3CCCN(C)CC3)nc2cc1OCCCN(C)C`, the ΔTm in assay [1] is 0.04 °C; in assay [2], -1.01 °C; in assay [3] it was 0.12 °C; in assay [4] it was 0.25 °C; in assay [5] it was -0.54 °C; in assay [6], 0.4 °C. The thermal shift (ΔTm) in assay [7] was -1.36 °C; in assay [8], -0.25 °C.
On to `CCOc1ccc(Cc2cc([C@]34OC[C@](CO)(O3)[C@@H](O)[C@H](O)[C@H]4O)ccc2Cl)cc1`, for which the ΔTm in assay [1] was 0.25 °C; in assay [2], 2.11 °C; in assay [3], 0.62 °C; in assay [4], -0.26 °C; in assay [5], -0.1 °C; in assay [6] it was 0.67 °C. Besides, the ΔTm in assay [7] is -0.99 °C; in assay [8], 1.7 °C.
Consider `Cc1cc(C)cc(Oc2ccc(CNC(=O)[C@H](C)N)cc2C)c1`, for which the ΔTm in assay [1] is 1.83 °C; in assay [2], -1.81 °C; in assay [3] it was 0.25 °C; in assay [4], 0.15 °C; in assay [5], -1.22 °C; in assay [6] it was -0.21 °C. Besides, the ΔTm in assay [7] is -0.6 °C; in assay [8] it was -1.58 °C.
With `O=C(NC1CCC1)c1ccc2nc(-c3cccc(NS(=O)(=O)NCCN4CCCCC4)c3)cn2c1`, the ΔTm is 0.57 °C in assay [1]; -2.44 °C in assay [2]; 0.18 °C in assay [3]; -0.21 °C in assay [4]; -0.29 °C in assay [5]; 0.15 °C in assay [6]. For the same compound, the figures for the ΔTm in assay [7] and in assay [8] were -2.15 °C and 0.09 °C, respectively.
As to `CCN(C(=O)c1cc(F)ccc1Oc1cncnc1N1CC2(CCN(C[C@H]3CC[C@H](NS(=O)(=O)CC)CC3)CC2)C1)C(C)C`, the ΔTm in assay [1] is 0.7 °C; in assay [2], -2.35 °C; in assay [3] it was 0.16 °C; in assay [4] it was -0.01 °C; in assay [5], -0.74 °C; in assay [6], 0.48 °C. The ΔTm in assay [7] is -2.26 °C; in assay [8], 0.24 °C.
In the case of `CCCC[C@@H](C=O)NC(=O)[C@H](CC(C)C)NC(=O)[C@H](CC(C)C)NC(C)=O` (Ac-Leu-Leu-[Nle]-aldehyde), the ΔTm in assay [1] was 0.18 °C; in assay [2], -2.71 °C; in assay [3], 0.09 °C; in assay [4], 0.12 °C; in assay [5], -0.45 °C; in assay [6], 0.06 °C. The ΔTm in assay [7] was -1.13 °C; in assay [8], -1.21 °C.
Regarding `c1cncc(-c2cnn[nH]2)c1`, the ΔTm in assay [1] was 0.48 °C; in assay [2], -1.91 °C; in assay [3], -0.01 °C; in assay [4], -0.01 °C; in assay [5] it was -0.3 °C; in assay [6] it was 0.24 °C. Moreover, the ΔTm is -1.49 °C in assay [7] and -0.2 °C in assay [8].
As for `CC(=O)N1CCc2c(c(N3CCCc4cc(-c5cnn(C)c5)c(C(F)F)cc43)nn2C2CCOCC2)C1`, the ΔTm in assay [1] is 0.45 °C; in assay [2] it was 0.99 °C; in assay [3] it was -0.16 °C; in assay [4], 0.23 °C; in assay [5], -0.52 °C; in assay [6] it was -0.44 °C. The ΔTm in assay [7] is -1.07 °C; in assay [8], -1.11 °C.
`CN(C)Cc1ccc(-c2nc3cccc4c3n2CCNC4=O)cc1`: the ΔTm is 0.45 °C in assay [1]; 0.14 °C in assay [2]; 0.42 °C in assay [3]; -0.01 °C in assay [4]; 1.99 °C in assay [5]; 0.01 °C in assay [6]. The ΔTm is -0.64 °C in assay [7] and 0.79 °C in assay [8].
Regarding `O=S(=O)(O)c1ccc2cc(/N=N/c3cc(S(=O)(=O)O)c4cccnc4c3O)ccc2c1`, the ΔTm in assay [1] is 0.53 °C; in assay [2], -2.44 °C; in assay [3], 2.89 °C; in assay [4], 0.85 °C; in assay [5], 1.3 °C; in assay [6] it was -3.54 °C. Moreover, the values for the ΔTm in assay [7] and in assay [8] were -2.45 °C and -1.13 °C, respectively.
